For 14 compounds, growth results are on record in PubChem BioAssay (NCI).

About 83,000 compounds went through this panel and 20% of them were active in at least one assay; those are over-represented in the sample as a whole.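 Treatment: one concentration, 48 hours, 96-well format. Scoring: percent growth, with anything below 10 considered active.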 Unmarked numbers belong to inactive results. Activity calls are given as the source filed them.

The assay concerns MDA-MB-468 breast. Put plainly: NCI-60 one-dose screen, 48 h (100 = growth as untreated, 0 = no growth, -100 = all killed). As to conditions: 10 µM unless noted.
In the case of `C=CCSSc1ncnc2c1ncn2C1OC(CO)C(O)C1O` (centres undefined), the growth is 7.11% (active).

Turning to `Cc1cc(OCc2ccc(C(F)(F)F)cc2)c2c(c1)C(=O)C=C(NCCN1CCCC1)C2=O`, the growth is 51.3%.

On to `CCCCCCCC/C=C/CCCCCCCC1=NC(C)(C)CN1C(C)(C)CO`, for which the growth was -91.5% (active).

Turning to `Cc1nccc2c3ccc(OCc4cn(-c5ccccc5)nn4)cc3n(CCCc3ccccc3)c12`, the growth was 49%.

As to `CC/C=C\C[C@H](O)C/C=C1/C(=O)C=C[C@@]1(C)C/C=C\CCCC(=O)OC`, the growth was 105%.

Take `O=C1NC(SCc2ccc(F)cc2)=N/C1=C/c1cccc(OCc2ccc(Cl)cc2)c1`: the growth is 62.9%.

Consider `CC(=O)Oc1ccc(Cl)cc1CN(C(C)=O)C1CCCCC1`, for which the growth is 101%.

On to `O=C(OCC(O)C(=O)NC12CC3CC(CC(C3)C1)C2)c1cccc(Br)c1` (centres undefined), for which the growth was 99.9%.

As for `N#Cc1nc(-c2ccc(F)cc2)oc1S(=O)(=O)N1CCCCC1`, the growth was 52.7%.

In the case of `O=S(=O)(NCl)c1ccccc1`, the growth was 108%.

As for `CC1(C)CC[C@]2(C(=O)O)CC[C@]3(C)C(=CC[C@@H]4[C@@]5(C)Cc6c([nH]c7ccccc67)C(C)(C)[C@@H]5CC[C@]43C)[C@@H]2C1`, the growth was 53.4%.

Regarding `OC(c1ccc(Cl)cc1)(c1ccc(Cl)cc1)C(O)(c1ccc(Cl)cc1)c1ccc(Cl)cc1`, the growth was 12.6%.

For `COc1cc(N=C2C(=O)N(Cc3ccccc3)c3ccccc32)cc(OC)c1OC`, the growth is 103%.

As to `CCOC(=O)c1c(-c2ccc(C)cc2)c(C#N)c(=O)n(-c2cccc(C(F)(F)F)c2)c1N`, the growth is 99.9%.
